Source: PubChem BioAssay (NCATS)
Inconclusive results are not listed. The source made the active and inactive calls. Calls come from the whole dose curve; as a rule, active = well fitted curve in the direction sought with a large enough effect; inconclusive = small, poorly fitted or top-dose-only effect, or another doubt; inactive = no such curve, though single readings can be large; an effect the other way counts as inactive or inconclusive.

Biological target: Aldehyde dehydrogenase, mitochondrial (Homo sapiens) (UniProt P05091)
Experiment: qHTS for Inhibitors of the Aldehyde Dehydrogenase Family (ALDH2) Primary screen (AID 2061308);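 note: plate controls were vehicle for no effect and reference inhibitor for full effect; nearly all actives have a fitted effect of over 55% in size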
Settings: ALDH2 enzyme inhibition qHTS, 1536-well; series mostly up to 56 µM; activity change, negative = inhibition: at the top concentration

| SMILES | activity change, negative = inhibition |
| --- | --- |
| COc1ccc(C2c3c(ncn(CCc4ccccc4)c3=N)Oc3ccc4ccccc4c32)cc1OC (stereo not given) | 2.99% (inactive) |
| CCc1ccc(S(=O)(=O)Nc2cnccc2C(=O)Nc2nc(-c3ccccc3)cs2)cc1 | 18.2% (inactive) |
| CC(=O)Nc1sc2c(c1-c1cccc3c1sc1ccccc13)CCNC2 | -11.7% (inactive) |
| Clc1ccc2ncc(-c3cccc(NC4CCNC4)n3)n2c1 (stereo not given) | -8% (inactive) |
| COc1ccnc(NC(=S)N2CCN(c3cc(C(F)(F)F)cc(C(F)(F)F)c3)CC2)c1 | 7.12% (inactive) |
| CCN(CC)CCn1c(-c2ccccc2)nc2c(NCCO)nc(C)nc21 | 14.7% (inactive) |
| Cc1ccc(-c2cc(C(=O)NCc3ccc(S(C)(=O)=O)cc3)c3ccccc3n2)cc1C | 15.1% (inactive) |
| CC(=O)Nc1sc2c(c1-c1ccc(C(N)=O)cc1)CCNC2 | -1.67% (inactive) |
| O=S(=O)(Nc1nccs1)c1ccc(NCc2ccccc2O)cc1 | 12.9% (inactive) |
| COc1cccc(-c2ccc3ncnc(N(C)Cc4ccco4)c3c2)c1 | 0.617% (inactive) |
| Brc1ccc(-c2csc(N3CCNCC3)n2)cc1 | 2.53% (inactive) |
| COc1ccc([S+](=O)([O-])N2CCN([S+](=O)([O-])c3ccc4c(c3)OCCO4)CC2)c(OC)c1 | 9.65% (inactive) |
| COc1ccc(NC(=O)c2cc(-c3ccc(C)c(C)c3)nc3ccccc23)cc1 | 2.28% (inactive) |
| CC(=O)Nc1sc2c(c1-c1ccc3[nH]ccc3c1)CCNC2 | 4.64% (inactive) |
| Cc1cc2c(s1)c1cnn(Cc3c(F)ccc(C)c3F)c(=O)c1n2C | 4.75% (inactive) |
| Cc1ccc(NS(=O)(=O)c2cc3c(cc2NC(C)CO)NC(=O)CC3)cc1C (stereo not given) | 19.5% (inactive) |
| Cc1cc(C)n2ncc(C(=O)NCC(C)C)c2n1 | -4.57% (inactive) |
| Cc1ccc(S(=O)(=O)Nc2ccccc2C(=O)Nc2ncc(-c3ccccc3)s2)cc1 | 13.4% (inactive) |
| O=S(=O)(c1ccccc1)N1CCN(S(=O)(=O)c2ccc3c(c2)OCCO3)CC1 | -0.906% (inactive) |
| CNc1cc2c(cc1S(=O)(=O)Nc1ccc(C)c(C)c1)CCC(=O)N2 | 9.98% (inactive) |

| SMILES | activity change, negative = inhibition |
| --- | --- |
| COc1cccc(C2c3c(ncn(-c4ccccc4OC)c3=N)Oc3ccc4ccccc4c32)c1 (stereo not given) | 15.4% (inactive) |
| CCN(CC)CCCCn1c(-c2ccccc2)nc2c(NCc3ccccc3)nc(C)nc21 | 20.5% (inactive) |
| Cc1cc2c(s1)c1cnn(Cc3ccc(F)cc3Cl)c(=O)c1n2C | 6.41% (inactive) |
| Cc1ccc(OCCn2c(CCNC(=O)C3CCC3)nc3ccccc32)cc1 | 13.8% (inactive) |
| CC(=O)Nc1ccc(NC(=S)NC(=O)c2ccc(C(C)(C)C)cc2)cc1 | -6.09% (inactive) |
| O=C(Nc1ccc([S+](=O)([O-])Nc2nccs2)cc1)C1CCNCC1 | -1.49% (inactive) |
| Cc1nc(NCCO)c2nc(-c3ccccc3)n(CCCN(C)C)c2n1 | 1.19% (inactive) |
| CCOC(=O)C1CCN(C(=O)C2(NC(=O)Nc3ccccc3Cl)CCCCC2)CC1 | 4.11% (inactive) |
| Cc1cc(-c2cc(O)ccc2Cl)cc2nnc(Nc3ccc(OCCN4CCCC4)cc3)nc12 | 9.71% (inactive) |
| N#Cc1cc(NC(=O)Nc2cccc(-c3ccncc3)n2)ccc1Cl | -14.6% (inactive) |
| CNC1CCC(N(Cc2ccc(OC)c(-c3ccc(C#N)cc3)c2)C(=O)c2sc3ccccc3c2Cl)CC1 (stereo not given) | 15.6% (inactive) |
| O=C(O)c1ccc(O)c2ncc(-c3n[nH]nc3-c3ccccc3)cc12 | -6.52% (inactive) |
| FC(F)(F)c1cccc(-c2ccc(CNc3nc(-c4ccccc4C(F)(F)F)nc4ccccc34)cc2)c1 | -19.7% (inactive) |
| O=S1(=O)N=C(N2CCOCC2)c2ccccc21 | 6.26% (inactive) |
| Cn1nnnc1Sc1ncnc2scc(-c3cccc4ccccc34)c12 | -12.1% (inactive) |
| COCCNc1nc(C)nc2c1nc(-c1ccccc1)n2CCN(C)C | 21.3% (inactive) |
| CCOC(=O)C1CCN(C(=O)C(C)(C)NC(=O)Nc2ccc(C#N)cc2)CC1 | 3.19% (inactive) |
| COc1ccc(C2c3c(ncn(CCCc4ccccc4)c3=N)Oc3ccc4ccccc4c32)cc1OC (stereo not given) | 3.25% (inactive) |
| NC(=O)c1ccc(Cc2c(-c3cccc(-c4ccccc4)c3)[nH]n(-c3nc(C(=O)O)cs3)c2=O)cc1 | 2.47% (inactive) |
| COC(=O)c1nc(Nc2cc(F)cc(F)c2)nc(NC2CCCC2)n1 | 1.92% (inactive) |

Biological target: Retinaldehyde dehydrogenase 3 (Homo sapiens) (UniProt P47895)
Experiment: qHTS for Inhibitors of the Aldehyde Dehydrogenase Family (ALDH1A3) Primary screen (AID 2061315);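 note: plate controls were DMSO vehicle for no effect and reference inhibitor for full effect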
Settings: ALDH inhibition qHTS; series mostly up to 56 µM; activity change, negative = inhibition: at the top concentration

| SMILES | activity change, negative = inhibition | Potency |
| --- | --- | --- |
| COc1ccc(C2c3c(ncn(CCc4ccccc4)c3=N)Oc3ccc4ccccc4c32)cc1OC (stereo not given) | -3.27% (inactive) |  |
| CCc1ccc(S(=O)(=O)Nc2cnccc2C(=O)Nc2nc(-c3ccccc3)cs2)cc1 | 21.6% (inactive) |  |
| CC(=O)Nc1sc2c(c1-c1cccc3c1sc1ccccc13)CCNC2 | -3.57% (inactive) |  |
| Clc1ccc2ncc(-c3cccc(NC4CCNC4)n3)n2c1 (stereo not given) | -11.6% (inactive) |  |
| COc1ccnc(NC(=S)N2CCN(c3cc(C(F)(F)F)cc(C(F)(F)F)c3)CC2)c1 | 7.13% (inactive) |  |
| CCN(CC)CCn1c(-c2ccccc2)nc2c(NCCO)nc(C)nc21 | 5.08% (inactive) |  |
| Cc1ccc(-c2cc(C(=O)NCc3ccc(S(C)(=O)=O)cc3)c3ccccc3n2)cc1C | 1.21% (inactive) |  |
| CC(=O)Nc1sc2c(c1-c1ccc(C(N)=O)cc1)CCNC2 | -16.4% (inactive) |  |
| O=S(=O)(Nc1nccs1)c1ccc(NCc2ccccc2O)cc1 | 33.5% (inactive) |  |
| COc1cccc(-c2ccc3ncnc(N(C)Cc4ccco4)c3c2)c1 | 3.72% (inactive) |  |
| Brc1ccc(-c2csc(N3CCNCC3)n2)cc1 | 29.2% (inactive) |  |
| COc1ccc([S+](=O)([O-])N2CCN([S+](=O)([O-])c3ccc4c(c3)OCCO4)CC2)c(OC)c1 | 0.38% (inactive) |  |
| COc1ccc(NC(=O)c2cc(-c3ccc(C)c(C)c3)nc3ccccc23)cc1 | 4.42% (inactive) |  |
| CC(=O)Nc1sc2c(c1-c1ccc3[nH]ccc3c1)CCNC2 | -8.02% (inactive) |  |
| Cc1cc2c(s1)c1cnn(Cc3c(F)ccc(C)c3F)c(=O)c1n2C | 6.6% (inactive) |  |
| Cc1ccc(NS(=O)(=O)c2cc3c(cc2NC(C)CO)NC(=O)CC3)cc1C (stereo not given) | 0.758% (inactive) |  |
| Cc1cc(C)n2ncc(C(=O)NCC(C)C)c2n1 | -7.23% (inactive) |  |
| Cc1ccc(S(=O)(=O)Nc2ccccc2C(=O)Nc2ncc(-c3ccccc3)s2)cc1 | 7.25% (inactive) |  |
| O=S(=O)(c1ccccc1)N1CCN(S(=O)(=O)c2ccc3c(c2)OCCO3)CC1 | -10.3% (inactive) |  |
| CNc1cc2c(cc1S(=O)(=O)Nc1ccc(C)c(C)c1)CCC(=O)N2 | -7.14% (inactive) |  |

| SMILES | activity change, negative = inhibition | Potency |
| --- | --- | --- |
| COc1cccc(C2c3c(ncn(-c4ccccc4OC)c3=N)Oc3ccc4ccccc4c32)c1 (stereo not given) | 1.77% (inactive) |  |
| CCN(CC)CCCCn1c(-c2ccccc2)nc2c(NCc3ccccc3)nc(C)nc21 | 20.3% (inactive) |  |
| Cc1cc2c(s1)c1cnn(Cc3ccc(F)cc3Cl)c(=O)c1n2C | 8.57% (inactive) |  |
| Cc1ccc(OCCn2c(CCNC(=O)C3CCC3)nc3ccccc32)cc1 | 5.02% (inactive) |  |
| CC(=O)Nc1ccc(NC(=S)NC(=O)c2ccc(C(C)(C)C)cc2)cc1 | 18.4% (inactive) |  |
| O=C(Nc1ccc([S+](=O)([O-])Nc2nccs2)cc1)C1CCNCC1 | -4.37% (inactive) |  |
| Cc1nc(NCCO)c2nc(-c3ccccc3)n(CCCN(C)C)c2n1 | 14.1% (inactive) |  |
| CCOC(=O)C1CCN(C(=O)C2(NC(=O)Nc3ccccc3Cl)CCCCC2)CC1 | 0.377% (inactive) |  |
| Cc1cc(-c2cc(O)ccc2Cl)cc2nnc(Nc3ccc(OCCN4CCCC4)cc3)nc12 | -12.7% (inactive) |  |
| N#Cc1cc(NC(=O)Nc2cccc(-c3ccncc3)n2)ccc1Cl | 4.28% (inactive) |  |
| CNC1CCC(N(Cc2ccc(OC)c(-c3ccc(C#N)cc3)c2)C(=O)c2sc3ccccc3c2Cl)CC1 (stereo not given) | 3.01% (inactive) |  |
| O=C(O)c1ccc(O)c2ncc(-c3n[nH]nc3-c3ccccc3)cc12 |  | inactive |
| FC(F)(F)c1cccc(-c2ccc(CNc3nc(-c4ccccc4C(F)(F)F)nc4ccccc34)cc2)c1 | -18.6% (inactive) |  |
| O=S1(=O)N=C(N2CCOCC2)c2ccccc21 | -7.66% (inactive) |  |
| Cn1nnnc1Sc1ncnc2scc(-c3cccc4ccccc34)c12 | 1.41% (inactive) |  |
| COCCNc1nc(C)nc2c1nc(-c1ccccc1)n2CCN(C)C | -8.07% (inactive) |  |
| CCOC(=O)C1CCN(C(=O)C(C)(C)NC(=O)Nc2ccc(C#N)cc2)CC1 | 4.09% (inactive) |  |
| COc1ccc(C2c3c(ncn(CCCc4ccccc4)c3=N)Oc3ccc4ccccc4c32)cc1OC (stereo not given) | 0.95% (inactive) |  |
| NC(=O)c1ccc(Cc2c(-c3cccc(-c4ccccc4)c3)[nH]n(-c3nc(C(=O)O)cs3)c2=O)cc1 | -24.2% (inactive) |  |
| COC(=O)c1nc(Nc2cc(F)cc(F)c2)nc(NC2CCCC2)n1 | 14% (inactive) |  |
